# FECH inh: inhibitors of human ferrochelatase; AID 1671448; purified FECH, Ni-mesoporphyrin absorbance 550 nm; P22830; calls only at 10 µM (by protocol); 20,000 compounds, 3.3% hits;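 active = enzyme reaction rate more than 3 SD below the solvent-only control wells on the same plate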;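 also: lower slope than DMSO wells means FECH inhibition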
# Target sequence (P22830 whole entry, looked up): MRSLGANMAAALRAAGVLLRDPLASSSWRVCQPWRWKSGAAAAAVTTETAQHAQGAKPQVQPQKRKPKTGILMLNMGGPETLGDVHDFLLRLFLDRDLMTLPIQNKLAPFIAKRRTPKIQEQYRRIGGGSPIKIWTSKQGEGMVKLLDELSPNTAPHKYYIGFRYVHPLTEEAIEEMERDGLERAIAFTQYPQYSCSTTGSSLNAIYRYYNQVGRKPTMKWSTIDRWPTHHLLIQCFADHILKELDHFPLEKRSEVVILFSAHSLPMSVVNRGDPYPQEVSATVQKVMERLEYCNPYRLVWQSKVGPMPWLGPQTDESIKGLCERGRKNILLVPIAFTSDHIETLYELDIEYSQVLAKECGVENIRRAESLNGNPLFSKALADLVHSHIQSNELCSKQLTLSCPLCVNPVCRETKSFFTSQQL
# Calls only; i = inactive; + = active, no number. This excerpt belongs to a sample that is enriched for hits.
SMILES,FECH inh
CN(C)[C@@H]1Cc2ccccc2[C@H]1NC(=O)c1cn(-c2ccccc2)nn1,i
CCc1ccc(-c2noc3c(=O)n(CCC(=O)Nc4ccc(S(N)(=O)=O)cc4)cnc23)cc1,i
CCCc1cc(C(=O)N2CCCCC2CCc2ccc(O)cc2)n[nH]1 (stereo unspecified),i
Cc1cccc(N2C(=O)N(Cc3ccc(C)c(C)c3)c3ccccc3S2(=O)=O)c1,+
COc1ccc(NC(=O)CN2CCCN(Cc3ccc(C)cc3)S2(=O)=O)cc1,i
COc1ccc(NC(=O)COc2cc(C)nc(-c3ccc(C)cc3)n2)cc1OC,i
CCc1c(C)nc2ncnn2c1Sc1ccc(NC(=O)Nc2cccc(SC)c2)cc1,i
O=C(NCc1cccc(-n2cccn2)c1)c1cc2ncccn2n1,i
COc1ccc(Cl)cc1C(=O)Nc1cc(C)nn1-c1ncnc2c1cnn2-c1ccc(C)cc1C,i
CCOc1ccc(Nc2cc(C(C)C)nc3nc(-c4cccnc4)nn23)cc1,i
COc1ccc(OC)c(S(=O)(=O)N2CCN(c3nc(C)cc(N4CCOCC4)n3)CC2)c1,i
CCc1noc(CN(CC)C(=O)C(C)n2cnc3ccccc32)n1 (stereo unspecified),+
COc1cccc(Cn2c(CNC(=O)c3cccc(OC)c3)nc3cccnc32)c1,i
O=C(CN1C(=O)CCc2cc(S(=O)(=O)N3CCCC3)ccc21)Nc1ccccn1,i
CCN(CC)S(=O)(=O)N1CCC(C(=O)Nc2ccc3nc(CCc4ccccc4)[nH]c3c2)CC1,+
COc1ccc(CNC(=O)C2CCCN2c2nnc(N3CCCC3=O)s2)c(OC)c1 (stereo unspecified),+
Cn1ncc(-c2nc3c([nH]2)c(C2CC2)nn3C)c1-c1ccccc1,i
CCc1c(C)nc2ncnn2c1Sc1ccccc1NC(=O)COc1ccc(C)cc1,i
CCN(CC)c1ncc(NS(=O)(=O)c2ccc(OC)cc2)cc1C(=O)O,i
O=C(CN1C(=O)c2cccnc2Sc2ccccc21)NCCc1ccco1,i
COc1ccc(NS(=O)(=O)c2ccc(N)c(S(N)(=O)=O)c2)cc1,+
CN(C)CCNC(=O)c1nc[nH]c1C(=O)NCc1ccccn1,i
CN(Cc1cccc(C(=O)Nc2nccs2)c1)Cc1cnccn1,+
CCC/C=C/c1ccc2nc(C(C)O)[nH]c2c1 (stereo unspecified),i
CN1CCN(C(=O)c2ccc3oc(=O)n(Cc4ccccc4)c3c2)CC1,i
SMILES,FECH inh
NC(=O)[C@H](Cc1ccccc1)N1Cc2ncccc2C1=O,+
COc1ccccc1-n1nc(C(C)C)nc1Cc1cc(C)no1,i
O=C(CN1c2ccc(F)cc2-c2ccccc2S1(=O)=O)NCCN1CCOCC1,i
COc1ccc(N2CCN(CCCNC(=O)c3cccn3-c3nnc(N4CCCCC4)s3)CC2)cc1,i
CCCN(CCC)c1nc(Nc2cccc(F)c2)c2cnn(-c3ccccc3)c2n1,i
CCSc1ncc(-c2nccn2-c2cccc(OC)c2)cn1,i
Cc1nccn1CCCC(=O)N1CCC(Cc2cccc(C(=O)O)c2)C1 (stereo unspecified),i
CCCNC(=O)c1nc[nH]c1C(=O)NCc1ccccc1,i
O=C(CN1CCCN(Cc2ccccc2Cl)S1(=O)=O)Nc1ccccc1,i
CN(C)c1nc(Nc2cccc(Cl)c2)c2cnn(-c3ccccc3)c2n1,i
O=C(NCCCN1CCN(C2CCCCC2)CC1)C1CCCN1c1nnc(N2CCCC2=O)s1 (stereo unspecified),+
CCc1nc(OCC(=O)NCc2ccccn2)c2c(-c3ccc(F)cc3)noc2n1,i
O=C1c2cccnc2CN1C(CCn1cncn1)c1ccccc1 (stereo unspecified),i
CCCNC(=O)NCc1cc(C)cc2c(C)c(CC)[nH]c12,i
Cc1cccc(NC(=O)CN2CCCN(Cc3ccc(Cl)cc3)S2(=O)=O)c1,i
Cc1cc(N2CCOCC2)nc(N2CCN(S(=O)(=O)c3cc(C(C)C)ccc3C)CC2)n1,i
CC(C)C(=O)Nc1nc2n(n1)C(c1ccc(Cl)cc1)C=C(c1ccc(Cl)cc1)N2 (stereo unspecified),i
CCCCOc1ccc(C(=O)Nc2ccc(Nc3nc(C)cc(N4CCCC4)n3)cc2)cc1,i
Cc1ccc(N2C(=O)CCS2(=O)=O)cc1S(=O)(=O)N1CCN(c2ccccc2F)CC1,+
CC(C)c1cc(NCc2cccnc2N2CCN(c3ccccn3)CC2)ncn1,i
Cc1cc(N(C)C)nc(N2CCN(S(=O)(=O)c3ccc(Oc4ccccc4)cc3)CC2)n1,i
CN1CCCC(c2n[nH]c(=O)n2CCc2ccccc2)C1 (stereo unspecified),i
CCN(CC)S(=O)(=O)N1CCC(C(=O)Nc2ccc3sc(NC(=O)C(C)C)nc3c2)CC1,i
CCCc1cc(Sc2ccc(NC(=O)C(C)(C)C)cc2)n2ncnc2n1,i
OCC1(Cc2ccc(Cl)cc2)CCN(c2ncccc2F)CC1,i
SMILES,FECH inh
COc1ccccc1CNC(=O)CN1c2ccc(Br)cc2-c2ccccc2S1(=O)=O,i
CN(CCO)c1nc(Nc2ccccc2)c2cnn(-c3ccccc3)c2n1,i
CCc1nc2nc(C)c(NC(=O)Nc3ccc4c(c3)OCCO4)c(=O)n2[nH]1,i
Cc1cc(C)cc(-n2c(CN3CCN(S(=O)(=O)c4cccc5nsnc45)CC3)nc3cccnc32)c1,+
CCC(CC)C(=O)Nc1cc(C)ccc1OCc1cc(=O)n2oc(C)cc2n1,i
COc1cccc(S(=O)(=O)N2CCN(Cc3nc4cccnc4n3-c3ccccc3)CC2)c1,i
CCc1ccc(C2=C(C)C(=O)N(CC(=O)Nc3ccc(C)c(F)c3)S2(=O)=O)cc1,i
Cc1cnccc1N1CCCN(C(=O)Nc2nc(C)n(C)n2)CC1,i
CCc1c(C)nc2ncnn2c1Sc1ccc(NS(=O)(=O)c2ccc(C(C)(C)C)cc2)cc1,i
O=C(NCc1ccccc1)c1nc[nH]c1C(=O)N1CCC(Cc2ccccc2)CC1,i
CC(C)(C)c1ccc(CN2C(=O)N(c3cc(F)ccc3F)S(=O)(=O)c3ccccc32)cc1,i
O=C(CN1c2ccc(Br)cc2-c2ccccc2S1(=O)=O)NCCC1=CCCCC1,+
Cc1nc(C(C)C)sc1C(=O)N1CCC2(CC1)CC(C(=O)O)N(C)C2 (stereo unspecified),i
CCc1ccc(NS(=O)(=O)c2ccc(C(=O)N(C)C)s2)cc1,i
CCCNC(=O)C1CCC(Cn2c(=O)c3sccc3n(CC(N)=O)c2=O)CC1 (stereo unspecified),i
COc1cccc(S(=O)(=O)N2CCN(Cc3nc4cccnc4n3-c3cccc(F)c3)CC2)c1,+
Cc1ccc(OCC(=O)Nc2ccc(C)c(OCc3cc(=O)n4cccc(C)c4n3)c2)cc1C,+
Cc1cc(C)c(S(=O)(=O)N2CCN(Cc3nc4cccnc4n3-c3cccc(F)c3)CC2)c(C)c1,i
CSc1nc(-c2ccc(C)cc2)c(C#N)c(N(C)Cc2ccccc2)n1,i
C=CCNC(=O)CN1c2ccc(Br)cc2-c2ccccc2S1(=O)=O,+
CCCNC(=O)c1[nH]cnc1C(=O)NCCc1c[nH]c2ccccc12,i
CNC(=O)c1ccc(Cn2c(=O)c3cc(OC)c(OC)cc3n(CC(=O)Nc3ccccc3)c2=O)cc1,i
CCCn1cnc2nc(CSc3ccccc3NC(=O)c3ccco3)cc(=O)n21,+
O=C1CC(C(=O)Nc2cccc(F)c2)N=C(Nc2ccc(F)cc2)N1 (stereo unspecified),i
CCc1c(C)nc2ncnn2c1Sc1ccc(NC(=O)c2cccc(OC)c2)cc1,i
COc1ccccc1CNC(=O)c1[nH]cnc1C(=O)NC1CCCCC1,+
CCCCSc1ncc(CN2CCC3(CC2)CN(C)CCN3C)cn1,i
COc1ccc(Nc2cc(C)nc(Nc3ccc(NC(=O)c4ccc(Br)o4)cc3)n2)cc1,i
CCc1ccc(NCc2nc3nc4c(c(=O)n3[nH]2)CCC4)cc1,+
Cc1ccc(C2=CC(c3ccccc3Cl)n3nc(NS(=O)(=O)c4ccc(C)cc4)nc3N2)cc1 (stereo unspecified),i
